High-throughput results from PubChem BioAssay.
AID inhibitor = Primary qHTS assay for inhibitors of Activation Induced Cytidine Deaminase (AID): AID signal; AID deamination FRET fluorescence, UDG-coupled, 4 h; Single-stranded DNA cytosine deaminase (Homo sapiens), Q9GZX7; Potency, µM (highest dose often 115 µM), actives largely listed as inhibitors; 91,000 compounds, 0.32% hits; further: nearly all actives have a fitted effect of over 25% in size
Target sequence (Q9GZX7 whole entry, looked up): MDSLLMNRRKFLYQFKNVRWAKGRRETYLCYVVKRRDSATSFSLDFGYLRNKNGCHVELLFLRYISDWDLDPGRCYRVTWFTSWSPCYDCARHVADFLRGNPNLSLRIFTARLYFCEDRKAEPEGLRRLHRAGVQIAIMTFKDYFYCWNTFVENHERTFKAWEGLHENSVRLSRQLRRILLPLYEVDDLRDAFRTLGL
UDG counterscr = Primary qHTS assay for inhibitors of Activation Induced Cytidine Deaminase (AID): UDG Counterscreen signal; Uracil-DNA glycosylase; FRET deamination/UDG coupled assay, UDG read, 4 h; Potency, µM (series often up to 115 µM), for the others: at the highest dose activity change, negative = inhibition, hits mostly inhibitors; 91,000 compounds, 0.14% hits; AID 1347430, 2020; further: nearly all actives have a fitted effect of over 65% in size
An asterisk follows results filed as active; [ ] = dose if it differs, or a comment. This is a sample that favours compounds with a hit; in the whole collection about 0.4% have one here. The call rests on the fitted dose curve; in most records, active means well fitted curve in the direction sought with a large enough effect; inconclusive means small, poorly fitted or top-dose-only effect, or another doubt; inactive means no such curve, though single readings can be large; an effect the other way counts as inactive or inconclusive. On the % scale 0 is the no-effect control and ±100 the full control effect; potency means the concentration at half of the fitted maximal effect.

`Cc1ccc(-n2ncc(C(=O)NCCc3ccccc3)c2C2CCN(C(=O)OC(C)(C)C)CC2)c(C)c1` gave AID inhibitor 25.1µM* and UDG counterscr -20.9%.
`COc1ccccc1-n1c(SCC(N)=O)nc2c(c1=O)C1(CCCCC1)Cc1ccccc1-2` gave AID inhibitor inactive and UDG counterscr -11.0%.
`Cc1nc2c(cc(Oc3cnccn3)c3ccsc32)s1` gave AID inhibitor inactive and UDG counterscr -4.5%.
`CC(Sc1ccc(Br)cn1)C(=O)Nc1cccc(Br)c1` (stereo not given) gave AID inhibitor inactive and UDG counterscr -2.1%.
For Cc1ccc(Nc2c(-c3c[nH]c4ccccc34)nc3cc(C)ccn23)cc1 the results were AID inhibitor inconclusive and UDG counterscr 79.4µM*.
COc1ccc(CNCCC(c2ccccc2)c2ccc3c(c2)OCO3)cc1 (stereo not given) was read as AID inhibitor 44.7µM* and UDG counterscr 5.2%.
Screening CCCCC1CCC(C(=O)N2CC(=O)Nc3ccc(F)cc3C2c2ccc(F)cc2)CC1 (stereo not given) returned AID inhibitor 35.5µM* and UDG counterscr -22.7%.
Screening Cc1ccc(Cn2c(-n3nc(C)c(C)c3C)nc3c2c(=O)n(CC(N)=O)c(=O)n3C)cc1 returned AID inhibitor inactive and UDG counterscr -6.6%.
Screening O=C(CSc1nnc(-c2ccccc2Cl)o1)N1CCCc2ccccc21 returned AID inhibitor 28.2µM* and UDG counterscr -17.0%.
`COc1cccc(-c2cc(=O)[nH]c(Nc3nc(C)c4ccccc4n3)n2)c1` gave AID inhibitor 22.4µM* and UDG counterscr -8.9%.
Cc1cccc(-c2nc(CN3CCCC(C(=O)N4CCN(c5cc(Cl)ccc5C)CC4)C3)c(C)o2)c1 (stereo not given) was read as AID inhibitor inconclusive and UDG counterscr 89.1µM*.
Screening CCOc1ccc(-c2noc(CSc3nnc(Cc4ccccc4)n3-c3ccc(F)cc3)n2)cc1 returned AID inhibitor inconclusive and UDG counterscr -22.9%.
For CC(NC(=O)c1cc2cc(Br)cc(Br)c2o1)C1CC2CCC1C2 (stereo not given) the results were AID inhibitor inactive and UDG counterscr -9.2%.
Screening COc1cccc(C2C(C#N)=C(N)OC3=C2C(=O)CC(c2ccccc2)C3)c1 (stereo not given) returned AID inhibitor inactive and UDG counterscr 11.4%.
Screening CCOc1ccc(-n2c(SCc3nc(-c4ccccc4C)no3)nnc2-c2ccccc2)cc1 returned AID inhibitor inactive and UDG counterscr 8.0%.
For CC1CCN(S(=O)(=O)c2cc3c4c(c2)CC(=O)N4CCC3)CC1 the results were AID inhibitor inactive and UDG counterscr -24.8%.
For COc1cc(/C=C2/NC(=O)NC2=O)ccc1OCC(=O)O the results were AID inhibitor inactive and UDG counterscr -3.7%.
`Cc1cccn2c(=O)c3cc(C(=O)N(Cc4ccccc4)C(C)C)sc3nc12` gave AID inhibitor 79.4µM* and UDG counterscr 0.0%.
For O=C(O)c1ccc(-n2c(/C=C\c3ccc(O)cc3)nc3ccccc3c2=O)cc1 the results were AID inhibitor inactive and UDG counterscr -7.2%.
For Cc1[nH]c(I)c(C)c1C=O the results were AID inhibitor inactive and UDG counterscr 0.6%.
Screening O=C(NC1CCCc2ccccc21)C1CC2CCCC(C1)C2=O (stereo not given) returned AID inhibitor inactive and UDG counterscr 1.1%.
For Cc1cc(C)c(OCC(=O)N(Cc2ccco2)Cc2ccco2)c(C)c1 the results were AID inhibitor 44.7µM* and UDG counterscr -0.8%[57.5 µM].
`CCCCNC(=O)C1CCCN(Cc2nc(-c3ccc(Cl)cc3)oc2C)C1` (stereo not given) gave AID inhibitor inactive and UDG counterscr inconclusive.
Screening O=C(Cn1cnc2nc3c(cc2c1=O)CCCC3)N1CCN(c2cccc(C(F)(F)F)c2)CC1 returned AID inhibitor inactive and UDG counterscr -8.1%.
Screening Cc1ccc(-c2cnc(CCC(=O)Nc3ccc(F)c(F)c3)o2)cc1C returned AID inhibitor inactive and UDG counterscr -3.6%.
`Cc1cc(-n2c(C)nc3ccccc3c2=O)ccc1NC(=O)c1ccccc1[N+](=O)[O-]` gave AID inhibitor inactive and UDG counterscr -14.2%.
Screening C=Cc1ccc(Cn2c(=O)n(-c3cccc(Cl)c3)c(=O)c3c4c(sc32)CN(C(C)=O)CC4)cc1 returned AID inhibitor inconclusive and UDG counterscr 79.4µM*.
CN(C(=O)C1CCN(c2ncnc3c2nc2n3CCCCC2)CC1)c1ccccc1F was read as AID inhibitor inactive and UDG counterscr 2.3%.
For CCCN1CCC(N(C)C(=O)Nc2ccc(F)cc2F)CC1 the results were AID inhibitor inactive and UDG counterscr 4.7%.
For S=C(Nc1ccc(Cl)cc1Cl)NC1CC1 the results were AID inhibitor inactive and UDG counterscr 3.4%.
Screening COc1ccccc1Nc1nn2c(=O)c3ccc(C(=O)NCc4cccs4)cc3nc2s1 returned AID inhibitor inactive and UDG counterscr -6.8%.
`OCCNc1nc(Nc2ccc(Br)cc2)nc2nccnc12` gave AID inhibitor inconclusive and UDG counterscr -4.0%.
Screening Clc1cccc(-n2cc(-c3ccccc3)c3c(NC4CCCC4)ncnc32)c1 returned AID inhibitor inconclusive and UDG counterscr -1.2%[57.5 µM].
For CC(C)/C=N/Nc1ccc(S(N)(=O)=O)cc1[N+](=O)[O-] the results were AID inhibitor inactive and UDG counterscr -8.7%.
`Cc1cc(C)cc(NC(=O)COCc2cc(-c3ccc4c(c3)OCO4)on2)c1` gave AID inhibitor inconclusive and UDG counterscr 79.4µM*.
Cc1ccc(S(=O)(=O)Cc2ccc(C(=O)N3CCN(c4cccc(C)c4C)CC3)o2)cc1 was read as AID inhibitor inconclusive and UDG counterscr -11.9%.
`CCCCc1noc(CN2CCC(c3nc4cc(Cl)ccc4o3)CC2)n1` gave AID inhibitor inactive and UDG counterscr -11.3%.
`NNCCc1ccccc1` gave AID inhibitor 44.7µM* and UDG counterscr 31.6µM*.
For CCOc1ccc(NC(=O)CSc2nc(-c3ccc(OC)cc3)nc3c2Cc2c(CO)cnc(C)c2O3)cc1 the results were AID inhibitor inactive and UDG counterscr 1.8%.
`COc1ccc(C2=NC(c3ccccc3)=Nc3ccc(C)cc3N2)cc1` gave AID inhibitor inactive and UDG counterscr 79.4µM*.
Screening Cn1c2ccccc2c2c(C(=O)N3CCN(c4cccc(C(F)(F)F)c4)CC3)cn(C3CCCCC3)c(=O)c21 returned AID inhibitor inconclusive and UDG counterscr -13.1%.
O=C(Cn1ccccc1=O)Nc1ccc(Br)cc1Br was read as AID inhibitor inactive and UDG counterscr -10.5%.
For Cc1ccc(/C=C/c2onc(C)c2S(=O)(=O)N2CCC(C(=O)N3CCC(N(C)C(C)C)CC3)CC2)cc1 the results were AID inhibitor 44.7µM* and UDG counterscr -19.5%.
For C=CCOc1cccc(C(c2c[nH]c3ccccc23)c2c[nH]c3ccccc23)c1 the results were AID inhibitor inactive and UDG counterscr -11.1%.
`Cc1[nH]c2ccc(Cl)cc2c1CCN(Cc1cccs1)C(=S)NC(C)(C)C` gave AID inhibitor inactive and UDG counterscr -14.4%.
Screening COc1ccccc1Nc1nn2c(=O)c3ccc(C(=O)NCCCOC(C)C)cc3nc2s1 returned AID inhibitor inactive and UDG counterscr 3.3%.
